Source: PubChem
In the library only some 14% were active in any assay of this set; here they are far more common.
4MU fluor = compound fluoresces in the 4-MU spectral region. compound autofluorescence, 340/450 nm, 4-MU equivalents; stronger effect = higher value. max dye-equivalent concentration, M. hit rate 11% among 59,000; in the data active = max dye-equivalent concentration above about 10 nM; inconclusive = mostly about 1.1 nM to 9.6 nM
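Compounds in 100 mM Tris, pH 8.0, sat 15 min at room temperature before fluorescence was read at 340 nm excitation/450 nm emission; a per-plate six-point 4-MU standard curve converted signals to dye-equivalent concentration at each compound concentration.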
A350 autofl = A350 region autofluorescence | hit rate 11% among 59,000 | max dye-equivalent concentration, M | Compound autofluorescence, 340/450 nm, Alexa 350 dye-equivalents; stronger effect = higher value; in the data active = max dye-equivalent concentration above about 10 nM; inconclusive = mostly about 1.1 nM to 9.6 nM
CRE Fsk mod = modulators of forskolin-stimulated CRE signaling in CHO cells | AID 662 | hit rate 2.5% among 71,000 | Potency, µM (doses to about 38.2 µM), for inactives: top-dose activity change, negative = inhibition, usual class: activators | CHO CRE-bla reporter (cAMP response element driving beta-lactamase), forskolin EC10, beta-lactamase ratio; active = well fitted activation curve with a large enough effect in the signal ratio, with a control signal flat, not every such curve was filed as active; inconclusive = small, poorly fitted or top-dose-only effect, or effect the other way, or a change in a side signal; the % refers to the signal ratio; note: potency is the fitted concentration of half-maximal effect; % of control where 0% means no effect
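Titrated compounds plus EC10 NKH 477 on CHO CRE-bla cells, 3 h, 37 °C. CCF4, 2 h RT. Ratio 460/530 nm → AC50.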
HADH2 inhib = blocks human hydroxyacyl-CoA dehydrogenase type II; AID 886; hit rate 3.4% among 73,000; recombinant HADH2, NADH fluorescence, beta-hydroxybutyryl-CoA; Potency, µM (titrated, usually from 57.1 µM), inactives show at the highest dose activity change, negative = inhibition, hits mostly inhibitors; note: potency is the fitted concentration of half-maximal effect; % is set by controls: 0 for no effect and ±100 for the full control effect; nearly all actives have a fitted effect of over 60% in size
Target sequence (Q99714 whole entry, looked up, one chain of several): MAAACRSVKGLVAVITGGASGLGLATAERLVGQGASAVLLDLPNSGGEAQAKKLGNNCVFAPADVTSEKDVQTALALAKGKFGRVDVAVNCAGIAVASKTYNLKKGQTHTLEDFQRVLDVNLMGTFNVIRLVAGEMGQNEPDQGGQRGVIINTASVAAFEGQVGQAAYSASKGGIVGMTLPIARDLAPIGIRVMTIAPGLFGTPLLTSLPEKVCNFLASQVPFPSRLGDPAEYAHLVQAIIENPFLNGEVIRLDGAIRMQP
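20 nM HADH2 + cpd, 15 min RT; add 1 mM NAD+/90 uM beta-hydroxybutyryl-CoA; kinetic fluorescence 360/450 nm, 4 min. Tris-HCl pH 9.0, 0.01% Tween-20.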
AID923 = qHTS Assay for Allosteric/Competitive Inhibitors of Caspase-1: Spectroscopic Profiling in AFC Spectral Region. compound fluorescence, AFC spectral region (405/520 nm). Potency, µM (top dose mostly 57.5 µM), without a hit: at the top dose fluorescence increase, usual class: activators. hit rate 1.1% among 75,000. AID 923, 2007; note: potency is the fitted concentration of half-maximal effect; 0% is about no effect
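Baseline compound fluorescence (AFC region, 405 nm ex/520 nm em) taken from the intercept of kinetic reads with 50 nM caspase-1 and 5 uM Ac-WEHD-AFC; normalized to an on-plate AFC standard curve; compounds titrated up to 57 uM.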
HSD17B inhib = inhibitors of human HSD17B10 dehydrogenase | AID 893 | hit rate 7.6% among 75,000 | Potency, µM (highest dose often 57.1 µM), for inactives: at the highest dose activity change, negative = inhibition, hits mostly inhibitors | recombinant HSD17B10, NADH fluorescence kinetic | Q99714;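 note: the protocol describes HADH2 (HSD17B10) and not the HSD17B4 of the title; potency is the fitted concentration of half-maximal effect; % is set by controls: 0 for no effect and ±100 for the full control effect; nearly all actives have a fitted effect of over 70% in size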
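20 nM HADH2, pH 9.0 Tris/Tween; cpd preinc 15 min RT; start w/ 1 mM NAD+ + 90 uM b-hydroxybutyryl-CoA; kinetic fluor ex360/em450 q30s x 4 min; delta last-first.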
* = called active by the depositor; ! = not active in a repeat; [ ] = another dose, or the depositor's remark. Unless noted, calls come from the whole dose curve; as a rule, active = well fitted curve in the direction sought with a large enough effect; inconclusive = small, poorly fitted or top-dose-only effect, or another doubt; inactive = no such curve, though single readings can be large; an effect the other way counts as inactive or inconclusive.

CO[C@@H]1COC(=O)CC=C[C@@H](C)[C@@H]2C=C[C@H](O)[C@@H](COC(=O)C/C=C\[C@H]1C)O2 was read as HADH2 inhib 7%[11.4 µM], AID923 1%[11.5 µM] and HSD17B inhib 0%[11.4 µM].
CC1CCC/C(=C\Nc2ccccc2C(=O)O)C1=O (centres undefined) was read as 4MU fluor 1.6e-08M*, A350 autofl 1.9e-08M*, CRE Fsk mod -13%, HADH2 inhib inconclusive, AID923 2% and HSD17B inhib 32µM*.
COc1ccc2[nH]cc(CCNc3nc(-c4cccc(C#N)c4)nc4ccccc34)c2c1 was read as 4MU fluor inactive, A350 autofl inactive, CRE Fsk mod inconclusive, HADH2 inhib 28%, AID923 5% and HSD17B inhib -3%.
Screening CCCCn1c2nc3ccccc3nc2c2c(=O)n(C(C)CC)cnc21 (centres undefined) returned 4MU fluor 1.1e-06M*, A350 autofl 1.4e-06M*, CRE Fsk mod inconclusive, HADH2 inhib -30%, AID923 5% and HSD17B inhib 3.2µM*.
`N#CCC(=O)Nc1sc2c(c1C(N)=O)CCCC2` gave CRE Fsk mod 13µM*, HADH2 inhib -12%, AID923 -1% and HSD17B inhib 12%.
Screening CC(=O)NCCNc1ncnc2ccc(-c3ccoc3)cc12 returned 4MU fluor 6.2e-08M*, A350 autofl 6.6e-08M*, CRE Fsk mod -12%, HADH2 inhib inconclusive, AID923 9% and HSD17B inhib 25µM*.
For CC(C)CC(NC(=O)C1CCC(C)CC1)C(=O)N1CCN(c2ccccn2)CC1 (centres undefined) the results were CRE Fsk mod -17%, HADH2 inhib -2%, AID923 1% and HSD17B inhib 32µM*.
For COC(=O)Nc1nnc(-c2ccccc2Cl)s1 the results were 4MU fluor inconclusive, A350 autofl inconclusive, CRE Fsk mod inconclusive, HADH2 inhib 32µM*, AID923 -1% and HSD17B inhib 32µM*.
CN1CC[C@@]23c4ccccc4N[C@H]1[C@]21CCN(C)[C@@H]3Nc2ccccc21 was read as 4MU fluor inconclusive, A350 autofl inconclusive, CRE Fsk mod -1%[17.1 µM], HADH2 inhib 1%[25.6 µM], AID923 -2%[25.7 µM] and HSD17B inhib 1%[25.6 µM].
`CC1CCc2c(sc3ncnc(N4CCOCC4)c23)C1` (centres undefined) gave CRE Fsk mod inconclusive, HADH2 inhib -1%[11.4 µM], AID923 3% and HSD17B inhib 1%.
Screening Cc1cc(O)c(C(C)C)cc1N=Cc1ccccc1O returned 4MU fluor inactive, A350 autofl inactive, CRE Fsk mod 2%[7.6 µM], HADH2 inhib -16%[11.4 µM], AID923 1%[11.5 µM] and HSD17B inhib -3%[11.4 µM].
For Cn1cccc1-c1nc2ccccc2n1Cc1ccccc1 the results were 4MU fluor inactive, A350 autofl inactive, CRE Fsk mod 2%, HADH2 inhib 6%, AID923 0% and HSD17B inhib 25µM*.
For CSc1ccc2c(c1)[C@H](N1CCN(C)CC1)Cc1ccccc1S2 the results were 4MU fluor 1.6e-07M*!, A350 autofl 1.4e-07M*!, CRE Fsk mod -9%, HADH2 inhib -1%, AID923 1% and HSD17B inhib 37%.
`CC1CCC2C(C)(C)C3CC12CC[C@]3(C)O` (some centres undefined) gave AID923 -5% and HSD17B inhib -1%.
`COc1ccc(-c2c(C)nn3c(N4CCN(Cc5ccccc5)CC4)cc(C)nc23)cc1OC` gave CRE Fsk mod -2%, HADH2 inhib 4%, AID923 -3% and HSD17B inhib -2%.
CCOc1ccc(CCNC(=O)Cc2nn[nH]n2)cc1OCC was read as 4MU fluor inactive, A350 autofl inactive, CRE Fsk mod inconclusive, HADH2 inhib 3%, AID923 0% and HSD17B inhib 11%.
For CSc1nnc(-c2ccc(S(=O)(=O)N3CCCC3)cc2)n1C the results were 4MU fluor inactive, A350 autofl inactive, CRE Fsk mod 1%, HADH2 inhib inconclusive, AID923 0% and HSD17B inhib 32µM*.
Screening COc1cc(C(=O)O)nc2ccccc12 returned 4MU fluor inactive, A350 autofl inactive, CRE Fsk mod 2%, HADH2 inhib 10%, AID923 2% and HSD17B inhib 11%.
`CCOc1cccc(C=Nc2cc(C)cc(C)c2O)c1O` gave CRE Fsk mod inconclusive, HADH2 inhib inconclusive, AID923 8% and HSD17B inhib 4µM*.
For O=C(O)/C=C\c1cnc[nH]1 the results were 4MU fluor inactive, A350 autofl inactive, CRE Fsk mod 1%, HADH2 inhib 12%, AID923 -1% and HSD17B inhib 4%.
Screening CCCCn1c2nc3ccccc3nc2c2c(=O)n(CC(C)C)cnc21 returned 4MU fluor 2.5e-08M* and A350 autofl 2e-08M*.
CC(=O)C(C)Oc1ccc2c3c(c(=O)oc2c1)CCCCC3 (centres undefined) was read as 4MU fluor 5.1e-08M*, A350 autofl 4.6e-08M*, CRE Fsk mod inconclusive, HADH2 inhib 20µM*, AID923 -6% and HSD17B inhib 25µM*.
For COc1ccc(CNC(=O)C2COc3ccccc3O2)c(OC)c1 (centres undefined) the results were 4MU fluor inactive, A350 autofl inactive, CRE Fsk mod -7%, HADH2 inhib -9%, AID923 -1% and HSD17B inhib -4%.
Screening CCOc1ccccc1NC(=O)CSc1nnc(-c2ccccc2Cl)n1Cc1ccco1 returned 4MU fluor inactive, A350 autofl inactive, CRE Fsk mod inconclusive, HADH2 inhib 6%, AID923 -1% and HSD17B inhib -9%.
For COc1ccccc1NC(=O)Cn1nnc(-c2ccccc2NC(=O)c2cccs2)n1 the results were 4MU fluor inactive, A350 autofl inactive, CRE Fsk mod inconclusive, HADH2 inhib 7%, AID923 1% and HSD17B inhib 32µM*.
`Cc1cc(Oc2ccc(Cl)cc2)nc(-c2ccccc2O)n1` gave 4MU fluor inactive, A350 autofl inactive, CRE Fsk mod inconclusive, HADH2 inhib -4%, AID923 1% and HSD17B inhib 1%.
